# TDP1 block – inhibitors of human tyrosyl-DNA phosphodiesterase TDP1 | Q9NUW8 | recombinant TDP1, AlphaScreen DNA substrate cleavage | Potency, µM (doses to about 130 µM), inactives show top-dose activity change, negative = inhibition, most hits filed as inhibitors | actives 0.28% (n = 350,000) | AID 485290; further: on the % scale 0 is the no-effect control and ±100 the full control effect; nearly all actives have a fitted effect of over 40% in size
#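 E. coli-derived human Tdp1, 1 nM final. Cpd preinc 15 min RT; substrate 15 nM final, 5 min RT; AS bead mix 10 ug/ml final, 10 min RT. Signal loss = tyrosine-FITC cleavage. No-enzyme wells = max signal.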
# Tb PFK block – inhibitors of T. brucei phosphofructokinase; actives 0.17% (n = 330,000); Potency, µM (doses to about 57.5 µM), for inactives: top-dose activity, negative = inhibition, hits mostly inhibitors; O15648; T. brucei PFK, ADP-Glo luminescence;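 further: 0% = uninhibited 1x PFK enzyme wells and -100% = no-enzyme wells; nearly all actives have a fitted effect of over 60% in size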
#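 PFK 1.25 nM, F6P 0.5 mM, ATP 0.1 mM, 0.1 M TEA pH 8.0, 5 mM MgCl2, 0.01% Tween20, 0.1% BSA; 45 min RT. ADP-Glo readout. qHTS titration up to 57 uM; curves fitted, compounds curve-classed.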
# Pin1 inh – blocks the human prolyl isomerase Pin1. Q13526. Pin1 FP peptide displacement, HiFluor488, 10 min. Potency, µM (top dose mostly 115 µM), for inactives: top-dose activity, negative = inhibition, hits mostly inhibitors. actives 0.009% (n = 390,000). AID 504891; active means well fitted inhibition curve with a large enough effect in the polarisation, with a control signal flat, not every such curve was filed as active; inconclusive means small, poorly fitted or top-dose-only effect, or effect the other way, or a change in a side signal; inactive means no such curve, though single readings can be large or run the other way; the % refers to the polarisation; further: on the % scale 0 is the no-effect control and ±100 the full control effect
# ASM inhibitor – human S-ASM enzyme inhibition; P17405; placental ASM, HMU-PC fluorogenic substrate, 60 min; Potency, µM (top dose mostly 57.5 µM), for the others: top-dose activity change, negative = inhibition, most hits filed as inhibitors; actives 0.006% (n = 340,000); AID 504937
#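 Fluorescence read-out (Ex 386 nm, Em 447 nm) after stopping the reaction at pH 10. Enzyme: ASM from human placenta; substrate HMU-PC0, 9 uM final; 60 min, 37 °C. Compound preincubation 10 min, ambient temperature.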
# PLK1 PBD inh – PLK1 (human) polo-box domain binding inhibition. Plk1 PBD binding of FITC phosphopeptide, fluorescence polarization. Potency, µM, for inactives: max response, negative = inhibition, hits mostly inhibitors. actives 2.8% (n = 360,000); further: series mostly up to about 57 µM; on the % scale 0 is the no-effect control and ±100 the full control effect; nearly all actives have a fitted effect of over 65% in size
# VDR inh – blocks the human vitamin D receptor; P11473; VDR-SRC2-3 peptide fluorescence polarization, 2 h; Potency, µM, for the others: max response, negative = inhibition, usual class: inhibitors; actives 0.93% (n = 400,000); AID 504847; further: on the % scale 0 is the no-effect control and ±100 the full control effect
# Target sequence (P11473 whole entry, looked up): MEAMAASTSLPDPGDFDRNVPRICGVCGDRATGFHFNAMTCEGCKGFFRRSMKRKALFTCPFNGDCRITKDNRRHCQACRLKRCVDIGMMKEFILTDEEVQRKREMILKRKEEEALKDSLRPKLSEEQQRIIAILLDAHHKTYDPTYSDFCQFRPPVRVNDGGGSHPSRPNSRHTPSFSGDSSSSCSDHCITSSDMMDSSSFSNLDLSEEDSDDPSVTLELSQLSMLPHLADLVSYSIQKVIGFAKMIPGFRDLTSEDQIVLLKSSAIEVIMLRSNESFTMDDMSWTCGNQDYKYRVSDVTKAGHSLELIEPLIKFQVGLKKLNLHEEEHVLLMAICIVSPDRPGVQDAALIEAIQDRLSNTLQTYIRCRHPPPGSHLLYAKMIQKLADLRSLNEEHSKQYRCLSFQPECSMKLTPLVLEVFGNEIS
#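 Inhibition of the VDR/SRC2-3 peptide interaction is quantified by fluorescence polarization. Compounds (23 nl, pintool) incubate with the reagents for 2 hours at ambient room temperature.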
# * marks the source's active call; other numbers are inactive results; i = inactive; ? = inconclusive; nt = not tested or not shown; ! = not active in a repeat; [ ] = dose if it differs, or a comment. Shown are actives, neighbours in structure and some others; about 3.1% of the full set was active somewhere. Unless noted, the call rests on the fitted dose curve; in most records, active means well fitted curve in the direction sought with a large enough effect; inconclusive means small, poorly fitted or top-dose-only effect, or another doubt; inactive means no such curve, though single readings can be large; an effect the other way counts as inactive or inconclusive. Potency means the concentration at half of the fitted maximal effect.
SMILES,TDP1 block,Tb PFK block,Pin1 inh,ASM inhibitor,PLK1 PBD inh,VDR inh
Cc1ccc(N[S+](=O)([O-])c2cc3c(cc2CCc2ccccc2)NC(=O)CO3)cc1C,2%,nt,1%,nt,nt,nt
CCOC(=O)c1c(NC2OC(=O)c3c2ccc(OC)c3OC)sc(C(=O)OC(C)(C)C)c1C (stereo unspecified),2%,0%,-3%,-5%,24µM*,?
Cc1ccccc1OCC(=O)NCC(=O)OCc1ccc2ccccc2c1,3%,nt,2%,nt,nt,-9%
O=C(NC(=S)N1CCCCC1CO)c1cccs1 (stereo unspecified),1%,-23%,1%,4%,21µM*,?
CCCCc1cc(=O)oc2cc(C)cc(OC(C)C(=O)NCc3ccncc3)c12 (stereo unspecified),5%,-2%,-4%,-4%,5%,-15%
O=C(/C=C/c1ccccc1)N/C(=C/c1ccccc1)C(=O)Nc1ccc(C(=O)O)cc1,2%,0%,-9%,-2%,27µM*,?
CC[C@H](C)[C@H](NC(=O)[C@H](C)NC(=O)CNC(=O)[C@H](CCCCN)NC(=O)[C@H](CC(N)=O)NC(=O)[C@H](CO)NC(=O)CN)C(=O)N[C@H](C(=O)NCC(=O)N[C@@H](CC(C)C)C(=O)N[C@@H](CCSC)C(=O)O)[C@@H](C)CC,8%,nt,nt,nt,nt,-1%
CC(=O)n1cc(N(C(=O)CCl)c2ccc(Cl)cc2)c2ccccc21,nt,-3%,?,-6%,-12%,50µM*
O=C(O)Cn1c(SCCOc2ccccc2F)nc2ccccc21,2%,1%,-1%,4%,19µM*,-15%
Cc1noc(C)c1-c1ccc2ncnc(NCc3ccc(Br)cc3)c2c1,4%,nt,11%,nt,nt,nt
Cc1ccc(Nc2nn3c(=O)c4ccccc4nc3s2)cc1C,nt,nt,4%,nt,nt,nt
COc1cc(/C=C2/C(C)=C(C#N)c3nc(N)c(C#N)c(C)c32)ccc1OCC(=O)O,-8%,-7%,-10%,4%,24µM*,7%
Nc1ccc(-c2nc3ccc(C(=O)O)cc3s2)cc1,79µM*,0%,2%,i,-9%,1%
CCOCCCNC(=O)C(c1ccccc1)N(Cc1cccs1)C(=O)c1ccc(NC(C)=O)cc1 (stereo unspecified),0%,nt,3%,nt,nt,-4%
CCN(c1cc(C)cc(C)c1)S(=O)(=O)c1nnc(NC(=O)C2CCCCC2)s1,4%,nt,32%,nt,nt,11%
CCC(C(=O)NC1CCCCCC1)n1nc(C)c2c(C)n(-c3ccccc3)nc2c1=O (stereo unspecified),5%,1%,1%,2%,30µM*,-27%
Cc1ccc(N2C(=O)C3C4C=CC(CNC(=S)Nc5ccc(Cl)cc5)(O4)C3C2=O)cc1 (stereo unspecified),-3%,15%,13%,-7%,-10%,-26%
C=C1C(=O)O[C@@H]2[C@@H]1CC/C(C)=C\CC[C@@]1(C)O[C@H]21,14%[21 µM],nt,nt,nt,nt,?
COc1ccc2[nH]c(C(=O)O)c(CCN3C(=O)c4cccc([N+](=O)[O-])c4C3=O)c2c1,45µM*,0%,1%,-12%,-11%,-4%
CCCCC[C@H](O)/C=C/[C@H]1C(=O)C[C@H](O)[C@@H]1C/C=C\CCCC(=O)O,7%,nt,nt,nt,nt,3%
O=C1C2=CC[C@H]3C(=O)N(C[C@@H]4CCCO4)C(=O)[C@@H]3[C@@H]2[C@H](O)[C@@H]2O[C@H]12,-7%[21 µM],nt,nt,nt,nt,nt
O=C(O)c1cccc2cc(-c3ccccc3)oc(=O)c12,nt,18%,-8%,81%,1%,1%
Cc1ccc(S(=O)(=O)/N=C2/NC(=O)/C(=C/c3ccc(Br)o3)S2)cc1,nt,9%,-20%,44%,?,?
CCOC(=O)c1ccccc1NS(=O)(=O)c1c(-c2ccc(C)cc2)csc1C(=O)OC,2%,nt,10%,nt,nt,17%
CC1=C(/C=C/C(C)=C\C=C\C(C)=C\C(=O)O)C(C)(C)CCC1,11%,nt,nt,nt,nt,56µM*!
COc1ccc(CCNC(=O)COc2ccc([N+](=O)[O-])cc2)cc1,-5%,-11%,-2%,-2%,19µM*,28µM*
CCOc1ccc(-c2cccc(NS(=O)(=O)c3c(C)cc(C)cc3C)c2)nn1,3%,nt,18%,nt,nt,15%
COc1ccc(NC2=CC(c3ccc(OC)cc3)N(c3ccc(OC)cc3)C2=O)cc1 (stereo unspecified),5%,1%,4%,-28%,24µM*,-27%

# Compound activity (PubChem BioAssay)
